The structures appear in SMILES notation. In all, about 320,000 compounds went through this assay and about 1,300 (0.41%) were called active. Another 3% or so got no clear call; they are omitted. No rule for the calls is given here. These entries were drawn from the full list. Entries with a potency or affinity are not part of this list.

For orientation: inhibition means the change of the read-out against control, counted positive when it falls.

The assay is described as follows: growth inhibition of non-replicating M. tuberculosis (AID 488890).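 Also: plate controls were DMSO cells for no effect and high antibiotic wells for full effect.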 The note with it: Mycobacterium tuberculosis non-replicating, at 25 µM, stronger effect = higher value.
`O=c1[nH]c(=O)n(Cc2ccccc2Cl)c(O)c1C=Nc1ccc(F)cc1`: the inhibition is -1.58%.

In the case of `O=c1[nH]c(=O)n(Cc2ccccc2)c(O)c1/C=C1\C=Nc2ccccc21`, the inhibition was 66.3%.

As to `CCCCn1c(O)c(/C=N/NC(=O)c2ccncc2)c(=O)[nH]c1=O`, the inhibition was 53.7%.

Take `Cn1c(O)c(/C=C2/C=CC=N2)c(=O)[nH]c1=O`: the inhibition came to 75.9%.

As for `CCCCn1c(O)c(/C=C2\C=Nc3ccccc32)c(=O)[nH]c1=O`, the inhibition turned out to be 59%.

Turning to `CCCCn1c(O)c(C=NCCCn2ccnc2)c(=O)[nH]c1=O`, the inhibition is 5.46%.

Turning to `O=C(Nc1cccc(-n2cnnn2)c1)c1ccncc1`, the inhibition was determined as 0.55%.

Consider `Cc1[nH]c2ccc(F)cc2c1CCN(Cc1ccncc1)C(=S)Nc1cccc(F)c1`, for which the inhibition came to 16.2%.

Turning to `COc1ccc(/C=N/NC(=O)NC23CC4CC(CC(C4)C2)C3)c(OC)c1`, the inhibition is 27.6%.

As to `Cc1ccc(-c2noc(=O)n2CC(=O)Nc2ccc(S(=O)(=O)NC3CC3)cc2)cc1`, the inhibition was determined as 11.5%.

`O=C(NCCN1CCN(c2ccccc2)CC1)C1CCN(S(=O)(=O)c2cccc3nonc23)CC1`: the inhibition was 18.8%.

Turning to `O=C(NC1CCCCCC1)c1ccc(CS(=O)(=O)Cc2ccc(F)cc2)o1`, the inhibition was determined as 1.29%.

For `Nc1nc(NCc2c(F)cccc2Cl)nn1-c1ccccc1`, the inhibition was found to be 2.25%.

On to `CCCSc1nnc(Cn2c(=O)sc3ccccc32)n1-c1ccccc1`, for which the inhibition amounted to 7.2%.

For the compound `CN(CC(=O)Nc1cccc(F)c1)C(=O)c1ccc(OCC2CCCO2)cc1` (stereo not drawn), the inhibition was -4.27%.

For the compound `Cc1ccc(S(=O)(=O)N2CCC(C(=O)OCC(=O)NCCc3ccccc3)CC2)cc1C`, the inhibition was 27.8%.

`CCOC(=O)C1CCN(S(=O)(=O)c2ccc(C)c(C)c2)CC1`: the inhibition is -7.38%.

Regarding `O=C(NCCC(=O)N(CCc1ccccc1)Cc1ccccc1)c1ccc(Br)cc1`, the inhibition came out at 22.1%.

Consider `Fc1ccc2nc(C(F)(F)F)cc(N3CCOCC3)c2c1`, for which the inhibition was -5.99%.

Turning to `COc1cccc2sc(NN)nc12`, the inhibition is -6.89%.

For the compound `COc1ccccc1-c1nnc(Nc2nc3c(OC)cccc3s2)o1`, the inhibition amounted to 19%.

For `COc1cccc2sc(Nc3nc(-c4ccncc4)cs3)nc12`, the inhibition was determined as 31.8%.

As to `COc1ccc(-c2nnc(Nc3nc4c(OC)cccc4s3)o2)c(OC)c1`, the inhibition turned out to be 60.8%.

Turning to `O=C1Cc2ccccc2C(=O)N1Cc1ccccc1`, the inhibition was -3.14%.

Turning to `Cc1cc(C)nc(NC(=O)c2ccc(Br)s2)n1`, the inhibition turned out to be 55.2%.

`COc1ccc(Cl)cc1NC(=O)CN(C)C(=O)c1ccc(-n2cncn2)cc1`: the inhibition was 0.55%.

Take `Nc1c(-c2ccccc2)cnn1-c1ccccc1`: the inhibition is -6.23%.

`CCOC(=O)c1cccc(NC(=O)c2cccnc2)c1`: the inhibition is -4.27%.

Turning to `O=C(NNC(=O)c1ccccc1O)c1ccc(-c2ccc([N+](=O)[O-])cc2)o1`, the inhibition was -16.6%.

Take `O=C(Nc1cccnc1)c1cc(-c2ccc(Cl)cc2)on1`: the inhibition was 71%.

As to `CC(=O)NC(=O)c1ccc(-c2ccc(Cl)cc2)o1`, the inhibition is 57.6%.

As to `COC(=O)c1sccc1-c1ccc(C(=O)Nc2cccnc2)o1`, the inhibition was -4.8%.

For the compound `O=C(Nc1cccnc1)c1ccc(-c2cc(Cl)ccc2Cl)o1`, the inhibition was -8.82%.

As for `CCN(CC(=O)Nc1c(F)cccc1F)C(=O)CNC(=O)c1ccc2ccccc2c1`, the inhibition worked out at 18.6%.

For the compound `CN(C)S(=O)(=O)c1cccc(C(=O)NC(=S)N(CCC#N)Cc2cccnc2)c1`, the inhibition was 42.5%.

Consider `COCC(=O)N1CCC(Oc2ccc(C(=O)N3CCCCCC3)cc2)CC1`, for which the inhibition is -1.31%.

Turning to `COc1ccc(-c2sc3ccccc3c2-c2ccc(O)cc2)cc1`, the inhibition worked out at 17.4%.

Take `COc1ccc(NC(=O)CN(C)S(=O)(=O)c2ccc3c(c2)CCCN3C(C)=O)cc1`: the inhibition is -3.38%.

Consider `Cc1onc(C(=O)N2CCC(Cc3ccccc3)CC2)c1[N+](=O)[O-]`, for which the inhibition is -6.71%.

Turning to `CCOC(=O)CSc1nc2c(sc(=S)n2-c2ccc(CC)cc2)c(=O)[nH]1`, the inhibition came to 48.4%.

Consider `COc1ccc(NC(=O)CNc2ccccc2N2CCCC2=O)cc1S(=O)(=O)N1CCOCC1`, for which the inhibition worked out at 13.9%.

As to `Cn1cccc1CC(=O)N/N=C/c1cc([N+](=O)[O-])ccc1Cl`, the inhibition came out at 14.2%.

Consider `COC(=O)c1ccc(-c2ccc(C(c3c(C)[nH][nH]c3=O)c3c(C)[nH][nH]c3=O)o2)cc1`, for which the inhibition came out at 36.5%.

With `Cc1[nH][nH]c(=O)c1C(c1ccc(-c2cccc(C(=O)O)c2)o1)c1c(C)[nH][nH]c1=O`, the inhibition is -6.98%.

Take `Cc1c(NC(=S)NC(NC(=O)C(C)(C)C)C(Cl)(Cl)Cl)c(=O)n(-c2ccccc2)n1C` (stereo not drawn): the inhibition was 1.72%.

On to `O=C1OCC(CO)(CO)N=C1NNc1ccccc1[N+](=O)[O-]`, for which the inhibition came out at 4.31%.

Consider `O=C(CN1CCOCC1)N/N=C/c1ccc(-c2ccc(C(=O)O)cc2)o1`, for which the inhibition was found to be 2.35%.

With `CCC(=O)N/N=C/c1ccc(-c2ccc([N+](=O)[O-])cc2)o1`, the inhibition was 74.5%.

Consider `O=C(CN1CCOCC1)N/N=C/c1ccc(-c2cccc(Cl)c2Cl)o1`, for which the inhibition stood at 20.1%.

Turning to `Cc1ccc(C(=O)N/N=C\c2ccc(-c3ccc(Cl)c(Cl)c3)o2)cn1`, the inhibition came to 16.6%.

Take `Cc1ccc(C(=O)N/N=C/c2ccc(-c3cccc(Cl)c3)o2)cn1`: the inhibition was -3.58%.

As for `CC1(CC(=O)N/N=C/c2ccc(-c3ccc(Cl)cc3)o2)OCCO1`, the inhibition is 69.5%.

As for `CN(C)c1ccc(C(=O)N/N=C/C23CC[C@@H](O)CC2(O)CC[C@@H]2[C@@H]3CCC3(C)C(C4=CC(=O)OC4)CCC23O)cc1` (stereo partly drawn), the inhibition was -3.55%.

Turning to `CCOC(=O)c1cc(C)n(-n2cnnc2)c1C`, the inhibition was -3.13%.

On to `COc1ccc2c(c1)nc(SCC(=O)C(C)(C)C)n2C`, for which the inhibition stood at 7.17%.

For the compound `COc1ccc(N=C(C)C2=C(O)c3ccccc3C2=O)cc1`, the inhibition turned out to be 21%.

For the compound `N#CC(=NCc1cccnc1)C1=C(O)c2ccccc2C1=O`, the inhibition came out at 16.1%.

On to `COC(=O)C1=C(C)N(CCCC(=O)O)C(=O)NC1c1ccc(OC)cc1` (stereo not drawn), for which the inhibition is -3.65%.

Regarding `CCOc1ccc(N2CC(=O)N(c3ccc(OCC)cc3)CC2=O)cc1`, the inhibition amounted to 2.08%.

As to `CCOc1ccc(N2C(=O)CNC2=S)cc1`, the inhibition is 27.5%.

Turning to `CN(C(=O)c1ccccc1C(=O)OCC(=O)NCc1cccs1)C1CCCCC1`, the inhibition was -0.2%.

Regarding `O=C(c1ccc(Br)o1)N1CCN(c2ccc(F)cc2)CC1`, the inhibition was 66.9%.

In the case of `CN(C)C(=O)c1cccn1-c1ncc(C(F)(F)F)cc1Cl`, the inhibition was -7.62%.

For `COc1ccccc1-n1c(-c2ccccc2Br)nc2ccccc2c1=O`, the inhibition amounted to 5.34%.

Take `O=c1c2ccccc2nc(-c2ccccc2)n1-c1ccccc1O`: the inhibition was 49.7%.

As to `O=C(CCC(=O)N1CCN(c2ccc(F)cc2)CC1)c1ccc(Cl)cc1`, the inhibition was 37.7%.

As for `Cc1c(Cl)cccc1NC(=O)C1CCCN(S(C)(=O)=O)C1` (stereo not drawn), the inhibition was 1.51%.

For `Cc1ccc(S(=O)(=O)N2CCCCC2)cc1NC(=O)COC(=O)C1=COCCO1`, the inhibition is -3.36%.

Consider `CC(=O)c1c(O)cc(C(C)C)n(-c2ccccc2)c1=O`, for which the inhibition is 6.76%.

For the compound `C=CCNC(=O)N[C@@H](CCSC)C(=O)OC`, the inhibition was -9.43%.

As to `O=C(COC(=O)c1n[nH]c2ccccc12)NCCc1ccc(Cl)cc1`, the inhibition turned out to be 18.4%.

For `Cc1ccccc1NCc1nc2ccccc2n1C`, the inhibition was 34.2%.

Consider `CCCn1c(CNC(=O)Cc2ccccc2)nc2ccccc21`, for which the inhibition was -2.66%.

Turning to `CCCn1c(CNc2ccc(Br)cc2)nc2ccccc21`, the inhibition came out at 66.1%.

As for `Cn1c(CNc2ccc(O)cc2)nc2ccccc21`, the inhibition came out at 73.1%.

Regarding `COc1ccc(S(=O)(=O)N2CCC(C(=O)N3CCCCC3)CC2)cc1`, the inhibition is -4.95%.

Turning to `O=C(CNC(=O)c1cccs1)NCC(=O)OCc1ccccc1Br`, the inhibition worked out at 20.5%.

Regarding `Cc1ccc(S(=O)(=O)Nc2ccc(F)cc2)cc1C(=O)N1CCOCC1`, the inhibition is -12.4%.

On to `COc1cc(OC)nc(-n2ncc(OC)c(Br)c2=O)n1`, for which the inhibition is -12%.

With `COC(=O)c1cnn(-c2nc(OC)cc(OC)n2)c1C`, the inhibition was -11.5%.

For the compound `COc1cc(C(=O)ON=C2C3CC4CC(C3)CC2C4)cc(OC)c1OC`, the inhibition came to 46.9%.

Regarding `COc1ccc(-c2nc(CSCC(=O)N3CCN(C(=O)c4ccco4)CC3)c(C)o2)cc1OC`, the inhibition was -16.5%.

For the compound `CCOC(=O)C1(CCOc2ccccc2)CCN(C(=O)CCSC)CC1`, the inhibition worked out at 10.9%.

In the case of `COc1cccc(/C=C2/SC(=S)N(CCC(=O)N3CCOCC3)C2=O)c1`, the inhibition was 46.5%.

In the case of `O=C(CCN1C(=O)/C(=C\c2ccccc2Cl)SC1=S)N1CCN(c2ccccc2)CC1`, the inhibition came out at 73.2%.

On to `CN1CCN(C(=O)CCN2C(=O)/C(=C/c3ccccc3Cl)SC2=S)CC1`, for which the inhibition was 18.9%.

With `COc1cccc(/C=C2\SC(=S)N(CCCC(=O)N3CCCCC3)C2=O)c1`, the inhibition was determined as 79%.

For the compound `O=C(c1ccco1)N1CCN(C(=O)c2ccc(COc3ccc(Cl)cc3Cl)o2)CC1`, the inhibition is 11.7%.

`CS(=O)(=O)c1ccc2nc(NC(=O)CN3C(=O)C4CC=CCC4C3=O)sc2c1` (stereo not drawn): the inhibition is -9.69%.

Take `COC(=O)c1ccc(N2NC(=O)/C(=C/c3cc(OC)c(OC)c(OC)c3)C2=O)cc1`: the inhibition is 13.4%.

As for `C=CCn1c(O)c(N=NC(=O)c2ccc3c(c2)OCO3)c2ccccc21`, the inhibition stood at 11.7%.

Take `Cc1cc(C)n2nc(CNS(=O)(=O)c3ccc(CC(C)C)cc3)nc2n1`: the inhibition was 7.85%.

Turning to `O=C(NC1CC1)C1CC(=O)N(C2CCCCC2)C1` (stereo not drawn), the inhibition was -5.51%.

For the compound `CC(NC(=O)CSc1nnc(-c2cc3cc(Cl)ccc3o2)n1C)c1ccccc1` (stereo not drawn), the inhibition was found to be 16.7%.

Consider `CNC(C)C#Cc1ccc2oc3cccc(OC)c3c(=O)c2c1` (stereo not drawn), for which the inhibition amounted to 57.7%.

Consider `CNC(C)C#Cc1ccc2c(=O)c3c(OC)cccc3oc2c1` (stereo not drawn), for which the inhibition was determined as 42.6%.

As for `CCOc1ccc(S(=O)(=O)N2CCC(C(=O)N3CCCCCC3)CC2)cc1C`, the inhibition was determined as 21.6%.

For `O=[N+]([O-])c1ccc(N2CCCCC2)cc1SCCO`, the inhibition came out at 7.65%.

For `CC(=O)Nc1ccc(NC(=O)c2ccc(CN3CCc4ccccc4C3)cc2)cc1`, the inhibition was found to be 28.5%.

As for `CC(C)NC(=O)c1ccc(CN2CCc3ccccc3C2)cc1`, the inhibition is -40%.

As for `CCOC(=O)C1=C(C)Nc2sc(C(=O)c3ccc(OC)cc3)c(N)c2C1c1ccc(C(=O)OC)cc1` (stereo not drawn), the inhibition came out at 26.4%.

For `CCCCCC(=O)NC(=S)Nc1cccc(-c2nc3ncccc3o2)c1`, the inhibition was -12.6%.

With `COC(=O)c1ccc(C)c(NC(=O)CSc2nc3[nH]c(=O)cc(O)c3s2)c1`, the inhibition turned out to be 11.9%.

On to `COc1cccc(C(=O)OCC(=O)N2CCc3ccccc3C2)c1`, for which the inhibition was determined as 43.9%.

For the compound `Nc1ccc(C(=O)OCC(=O)N2CCc3ccccc3C2)cc1[N+](=O)[O-]`, the inhibition worked out at 39%.

As to `COc1cccc(-c2nc(-c3ccccc3)c(-c3ccccc3)[nH]2)c1OCC(=O)O`, the inhibition is 4.59%.

Consider `O=[N+]([O-])c1cc(C(F)(F)F)ccc1NC1CCN(Cc2ccccc2)CC1`, for which the inhibition stood at 52.5%.

Take `FC(F)Sc1ccc(-n2c(-c3ccc(Cl)cc3)c[n+]3c2CCC3)cc1`: the inhibition is -0.67%.

Source of the values: PubChem BioAssay AID488890 (Southern Research Specialized Biocontainment Screening …, 2010).
